A short description of assay [1]: inhibitors of TNFa-induced NFkB p65 translocation, primary screen, imaging, HUVEC, MLSMR starter and 10KST1 sets (AID 438;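 active = inhibition above 20% together with a positive visual image hit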;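 also: compound added about 3h40 before a 20 min TNFalpha stimulation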;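 as to inhibition: signal is the nuclear over cytoplasmic p65 intensity ratio per well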). To be noted: HUVEC TNFa-induced p65 nuclear translocation; cell count: measured here: nuclei count (cytotoxicity indicator), at 2.08 µM; inhibition: at 2 µM, stronger effect = higher value, 0% TNFa-plus-vehicle, 100% no-TNFa wells.
Assay [2] can be described thus: endothelial E-selectin expression blockers – imaging, HUVEC, immunofluorescence, MLSMR starter and 10KST1 sets, primary screen (AID 487;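 active = visually confirmed hit in the image check and inhibition above 20%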;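 as to inhibition: signal is fraction of cell area covered by stained E-selectin grains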;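 as to nuclei count: 100% = median nuclei count of all wells on the same plate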). The following applies: HUVEC TNFalpha-induced E-selectin immunofluorescence imaging, at 2 µM; inhibition: stronger effect = higher value; nuclei count: measured here: cell number, toxicity.
Assay [3] in a line: Primary imaging screen for DUSP6 inhibitors that restore phospho-Erk in transfected HeLa cells, chemical complementation (AID 609;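 active = compounds giving at least 50% inhibition in the cell-based MKP-3 phosphatase rescue imaging test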;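 as to inhibition: phospho-Erk level distribution per well compared with pooled transfected vehicle control wells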). The following applies: HeLa MKP-3 transfected, phospho-Erk imaging KS statistic, at 10 µM, cells stimulated with TPA for 15 min.
Assay [4] addresses Dual specificity protein phosphatase 6 (Homo sapiens) (UniProt Q16828). The description is as above. To be noted: HeLa MKP-3 transfected, phospho-Erk imaging KS statistic; at 10 µM; stronger effect = higher value; cells stimulated with TPA for 15 min.
Assay [5] has as its target Voltage-gated potassium channel subunit beta-2 (Rattus norvegicus) (UniProt P62483). The assay can be described thus: inhibitors of rat Kvbeta2 reductase activity – biochemical, NADPH fluorescence, primary screen (AID 622;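 active = fluorescence slope higher than the sample average by over 3 SD, cut at about -0.22 in these data, passing the limit was not always enough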;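 also: slope of raw intensity against log time taken from 70 to 1610 s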). To be noted: recombinant KvBeta, 4-cyanobenzaldehyde reduction, at 10 µM, stronger effect = higher value.
For assay [6] the target is unchanged. The assay can be described thus: enhancers of rat Kvbeta2 NADPH turnover – biochemical, NADPH fluorescence, primary screen (AID 623).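 Also: fluorescence intensity change per second fitted from 20 to 320 s.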 To be noted: Recombinant KvBeta, NADPH fluorescence decrease slope, 10 min; at 10 µM; stronger effect = lower value.
For assay [7], the target named is Muscarinic acetylcholine receptor M4 (Homo sapiens) (UniProt P08173). The assay can be described thus: M4-linked GIRK flux change, two-sided – cell-based, HEK293 M4/GIRK, thallium flux, BTC-AM, M4 allosteric agonist project, primary screen (AID 625;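 active = fluorescence slope after compound addition differing from the mean of all tested samples at 99.7% confidence, mostly higher but some lower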;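 also: thallium influx through GIRK channels coupled to M4 in HEK293 cells with BTC-AM dye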). To be noted: at 10 µM, actives lie on both sides.
Assay [8] in a line: inhibitors of larval lipid processing in zebrafish, primary screen, whole organism, PED6 fluorescence, gall bladder and intestine (AID 686;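 active = a full or partial loss of lipid-probe fluorescence in the fish gall bladder, intestine or both, judged by eye; inactive = no fluorescence loss, or compound toxic to the fish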;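 also: larvae 5 to 7 days old with five fish per well; signal comes from phospholipase A2 cleavage of quenched PED6 carried via bile; overnight exposure to compound and PED6 before scoring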). The following applies: Zebrafish larvae PED6 lipid processing, fluorescence scoring; screened at 20 µM (by protocol).
Assay [9] in a line: loss of swimming-algae plug formation – whole organism, Chlamydomonas reinhardtii, WT vs cilia-less mutant, absorbance, 96-well, primary screen (AID 463189;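 active = inhibition at or above 50% relative to wild type and mutant plate controls; inactive = inhibition below 50%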;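 also: 0% = wild type cc124 cells in DMSO and 100% = ciliumless bld1 mutant cells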). To be noted: Chlamydomonas reinhardtii gravitaxis, OD600 absorbance, 2 days; at 10 µM; stronger effect = higher value.
Assay [10] in a line: reduction of polyQ htt aggregates in cells – imaging, exon1htt(103Q)mCFP cells, high-content imaging, primary screen (AID 483;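 active = visual image review flags a hit and inhibition of aggregation exceeds 20%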;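 also: compound exposure lasted 3 days before fixation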;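 as to nuclei count: percent of the per-plate median nuclei count of sample wells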). To be noted: exon1htt(103Q)mCFP cell line, aggregate imaging, at 2 µM; inhibition of aggregation: stronger effect = higher value; nuclei count: measured here: cell count, toxicity.
Assay [11] addresses Alpha-2C adrenergic receptor (Homo sapiens) (UniProt P18825). The assay can be described thus: compounds altering alpha2C-coupled GIRK flux – cell-based, HEK293 alpha2C/GIRK1/2, thallium flux, primary screen (AID 624;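 active = fluorescence slope after compound addition differing from the mean of all screened samples at 99.7% confidence, in either direction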;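 also: slope of fluorescence ratio to pre-addition baseline per second over 15 to 24 s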). The following applies: thallium flux BTC fluorescence, at 10 µM, actives lie on both sides.
Assay [12] can be described thus: blockers of RIG-like receptor reporter activation – cell-based, Sendai virus stimulus, luciferase, 10K MLSCN set, TLR/RLR signaling modifier project, primary screen (AID 602276;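 active = inhibition at or above 50% at 10 µM; inactive = inhibition below 50%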;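 also: firefly luciferase from ISG56 promoter only with Renilla not read in this screen; 0% = Sendai virus plus DMSO and 100% = medium plus DMSO without virus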). The following applies: HEK293 RL24 IRF3 luciferase reporter, at 10 µM, stronger effect = higher value. For orientation: A reporter such as luciferase makes a cellular process visible.
Assay [13] in a line: TLR3 IRF3 reporter activation blockers – cell-based, poly I:C stimulus, luciferase, 10K MLSCN set, primary screen (AID 602277;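 active = inhibition of the reporter signal at or above 50%; inactive = inhibition below 50%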). The following applies: HEK293-TLR3 RL24 IRF3 luciferase reporter, at 10 µM, stronger effect = higher value.

The source made the active and inactive calls.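 The calls were made as follows, unless noted: active = NADPH fluorescence slope more negative than the mean of all samples by about 3 SD, 99.7% confidence; inactive = the rest.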

As a reminder, the inhibition is the relative decrease from the control value, in per cent.

Sequence of Alpha-2C adrenergic receptor (Homo sapiens) (P18825 whole entry, looked up): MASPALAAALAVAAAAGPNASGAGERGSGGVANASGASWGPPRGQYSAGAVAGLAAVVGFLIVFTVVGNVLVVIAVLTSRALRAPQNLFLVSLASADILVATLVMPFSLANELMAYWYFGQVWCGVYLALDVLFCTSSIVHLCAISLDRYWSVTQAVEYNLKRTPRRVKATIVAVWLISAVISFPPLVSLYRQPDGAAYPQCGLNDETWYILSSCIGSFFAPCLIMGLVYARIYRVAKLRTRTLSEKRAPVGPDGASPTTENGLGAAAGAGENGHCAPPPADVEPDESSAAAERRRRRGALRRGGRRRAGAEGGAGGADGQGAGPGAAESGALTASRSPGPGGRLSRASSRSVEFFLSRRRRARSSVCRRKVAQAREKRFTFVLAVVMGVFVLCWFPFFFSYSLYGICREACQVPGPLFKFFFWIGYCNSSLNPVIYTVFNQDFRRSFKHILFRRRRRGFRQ
Sequence of Voltage-gated potassium channel subunit beta-2 (Rattus norvegicus) (P62483 whole entry, looked up): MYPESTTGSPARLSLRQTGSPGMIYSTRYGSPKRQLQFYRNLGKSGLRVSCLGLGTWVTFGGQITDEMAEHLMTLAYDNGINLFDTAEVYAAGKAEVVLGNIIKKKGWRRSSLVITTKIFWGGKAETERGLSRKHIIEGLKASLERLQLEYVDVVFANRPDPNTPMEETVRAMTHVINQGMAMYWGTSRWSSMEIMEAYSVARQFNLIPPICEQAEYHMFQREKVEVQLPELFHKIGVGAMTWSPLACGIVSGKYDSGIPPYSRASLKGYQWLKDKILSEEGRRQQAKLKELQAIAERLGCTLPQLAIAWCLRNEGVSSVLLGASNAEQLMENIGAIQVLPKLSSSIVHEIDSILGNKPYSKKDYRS
Sequence of Muscarinic acetylcholine receptor M4 (Homo sapiens) (P08173 whole entry, looked up): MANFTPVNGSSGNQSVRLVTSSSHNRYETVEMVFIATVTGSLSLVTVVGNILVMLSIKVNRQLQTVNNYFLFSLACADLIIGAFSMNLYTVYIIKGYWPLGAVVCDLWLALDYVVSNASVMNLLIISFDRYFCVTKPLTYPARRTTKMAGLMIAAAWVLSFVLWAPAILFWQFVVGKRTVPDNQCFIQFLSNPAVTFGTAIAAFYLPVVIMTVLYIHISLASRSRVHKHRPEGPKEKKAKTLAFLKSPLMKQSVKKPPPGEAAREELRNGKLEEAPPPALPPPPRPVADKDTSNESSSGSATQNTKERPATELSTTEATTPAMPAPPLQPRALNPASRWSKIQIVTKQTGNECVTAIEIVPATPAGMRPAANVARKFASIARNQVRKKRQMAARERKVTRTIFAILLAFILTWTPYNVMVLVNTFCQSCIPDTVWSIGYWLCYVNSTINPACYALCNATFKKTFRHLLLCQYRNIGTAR
Sequence of Dual specificity protein phosphatase 6 (Homo sapiens) (Q16828 whole entry, looked up): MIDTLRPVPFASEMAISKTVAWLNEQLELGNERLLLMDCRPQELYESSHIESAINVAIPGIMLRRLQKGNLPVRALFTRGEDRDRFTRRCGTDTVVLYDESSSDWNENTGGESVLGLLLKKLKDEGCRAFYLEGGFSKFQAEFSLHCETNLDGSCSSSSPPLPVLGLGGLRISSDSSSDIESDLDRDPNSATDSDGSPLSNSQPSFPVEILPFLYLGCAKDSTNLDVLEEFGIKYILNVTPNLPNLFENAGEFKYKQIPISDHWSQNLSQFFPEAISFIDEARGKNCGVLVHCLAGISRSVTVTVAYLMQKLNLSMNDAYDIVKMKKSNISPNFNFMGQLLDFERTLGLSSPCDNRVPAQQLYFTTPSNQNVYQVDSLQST

Turning to `O=C(CSc1nc2ccccc2s1)Nn1cnnc1`, in [1], the cell count was 461. The inhibition in assay [1] was -6.2% (inactive); in assay [4] it was 6.04% (inactive); in [9] it was 17.1% (inactive). The compound also came in with a nuclei count in assay [2] of 166%. Also, the z-score in [3] (measured here: cell density z-score) is -0.815; in [3] (measured here: nuclear c-Myc green intensity z-score), -1.79; in [3] (measured here: nuclear pErk red intensity z-score, stronger effect = higher value), 0.477. For the same compound, the values for the fluorescence slope in assay [5] and in assay [7] were -0.439 (inactive) and 0.00557 (inactive), respectively. Also, the NADPH fluorescence slope in assay [6] is -7.8e-05 (inactive). Also, the compound was called inactive in assay [8].
For `O=C(/C=N/O)NCc1ccncc1`, the cell count in assay [1] was 420. For the same compound, the inhibition in assay [1] was 1.2% (inactive); in [2], 28.2% (inactive); in assay [12], 8.28% (inactive); in assay [13] it was 11.3% (inactive). For the same compound, the inhibition of aggregation in assay [10] is 0.7% (inactive). The nuclei count in assay [10] came out at 98.3%; in assay [2], 88%. Also, the fluorescence slope in assay [5] is -0.606 (inactive). Further, the NADPH fluorescence slope in [6] is -2.2e-05 (inactive). The slope in [11] was 0.00648 (inactive).
With `CCn1c(C(=O)N2CCC(C(=O)NCc3ccc4c(c3)OCO4)CC2)cc2sccc21`, the cell count in [1] came out at 505. The inhibition in assay [1] was -0.9% (inactive); in assay [2] it was -65.2% (inactive); in [12], 14.9% (inactive); in assay [13], -2.44% (inactive). The inhibition of aggregation in [10] is -30.3% (inactive). The nuclei count in assay [10] was determined as 75.4%; in assay [2], 120%. Also, in assay [5], the fluorescence slope is -0.508 (inactive). Moreover, the NADPH fluorescence slope in [6] was -5.3e-05 (inactive). The slope in assay [11] is 0.00644 (inactive).
Take `CCN1C(=O)c2cccc3c(NC(=O)c4ccc(S(=O)(=O)N(C)C)cc4)ccc1c23`: the cell count in [1] is 323. Also, the inhibition in assay [1] is -7.9% (inactive); in assay [2], -23.9% (inactive); in assay [12], 23.8% (inactive); in assay [13] it was 30.8% (inactive). Further, the inhibition of aggregation in assay [10] was -2.1% (inactive). Also, the values for the nuclei count in assay [10] and in [2] were 109% and 111%, respectively. Also, the fluorescence slope in assay [5] is -0.319 (inactive). Also, in [6], the NADPH fluorescence slope was -4.5e-05 (inactive). In addition, in assay [11], the slope is 0.0056 (inactive).
Take `CC(=O)N(C)C1(c2nnnn2CCOC(=O)Nc2cccc3ccccc23)CCCC1`: the cell count in [1] is 600. In addition, the inhibition was -8.2% (inactive) in assay [1], -99.1% (inactive) in assay [2], 13% (inactive) in assay [12] and 21.8% (inactive) in [13]. Also, in [10], the inhibition of aggregation is 31.6% (inactive). Besides, the values for the nuclei count in assay [10] and in [2] were 98.9% and 105%, respectively. Besides, the fluorescence slope in [5] was -0.61 (inactive). Moreover, the NADPH fluorescence slope in [6] is -5.7e-05 (inactive). The slope in assay [11] is 0.00458 (inactive).
`COc1ccc(NC(=O)C(C)NS(=O)(=O)c2ccccc2)cc1Cl` (centres undefined): in [1], the cell count was 315. In addition, the inhibition in assay [1] was -15.9% (inactive); in [2], -51.4% (inactive); in assay [12], 8.06% (inactive); in assay [13], 17.6% (inactive). The inhibition of aggregation in [10] is 2.6% (inactive). Also, the nuclei count in [10] stood at 116%; in assay [2] it was 65%. In addition, the fluorescence slope in assay [5] is -0.369 (inactive). Also, the NADPH fluorescence slope in assay [6] was 7.6e-06 (inactive). In addition, in [11], the slope is 0.00596 (inactive).
Take `O=C(CN(Cc1ccco1)C(=O)CNS(=O)(=O)c1ccc(F)cc1)NCCc1ccccc1`: the cell count in [1] was 520. Moreover, the inhibition in [1] was -2.1% (inactive); in assay [2], -38.5% (inactive); in assay [12], -0.0533% (inactive); in assay [13] it was 19.8% (inactive). Further, the inhibition of aggregation in [10] is -2.1% (inactive). Besides, the nuclei count in assay [10] came to 92.1%; in assay [2] it was 112%. In addition, the fluorescence slope in [5] is -0.481 (inactive). Besides, the NADPH fluorescence slope in assay [6] was -2.9e-05 (inactive). Also, the slope in assay [11] was 0.00696 (inactive).
For `Cc1ccc(OCC(O)CN2C(=O)NC(C)(C)C2=O)cc1C` (centres undefined), the cell count in [1] came to 673. Further, the inhibition in assay [1] was -2.9% (inactive); in assay [2] it was -19.6% (inactive); in [12] it was 5.76% (inactive); in assay [13], 24.9% (inactive). Besides, the inhibition of aggregation in assay [10] is -21.4% (inactive). In addition, the nuclei count in assay [10] is 107%; in [2], 112%. Besides, in assay [5], the fluorescence slope is -0.537 (inactive). The NADPH fluorescence slope in assay [6] was -2.6e-05 (inactive). In assay [11], the slope is 0.00799 (inactive).
